The text below walks through data of PubChem BioAssay (Tox21).

Unmarked numbers belong to inactive results. Results filed as inconclusive are left out. Calls of active or inactive are those of the source. Calls follow the shape of the full dose curve.

Experiment [1] deals with Acetylcholinesterase (Homo sapiens) (UniProt P22303). Kind of experiment: Acetylcholinesterase (AChE) small molecule antagonists: colormetric cell-based qHTS assay (AID 1347395). Also: nearly all actives have a fitted effect of over 30% in size. Also: potency is read from the fitted curve at half-maximal effect. A digest of the protocol:
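SH-SY5Y cells, plated overnight at 37 C, were exposed to compounds for 30 min at 37 C and 5% CO2. Acetylthiocholine plus DTNB was then added, and thiocholine from endogenous AChE was quantified colorimetrically after 90 min at 37 C.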

The target is the same in experiment [2]. As to the kind of experiment: Acetylcholinesterase (AChE) small molecule antagonists: fluorescence cell-based qHTS assay (AID 1347398). Also: nearly all actives have a fitted effect of over 50% in size. Also: potency is read from the fitted curve at half-maximal effect. As to conditions: Potency: AChE activity; outcome: AChE activity. In short, it runs like this:
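Homogeneous quantitative HTS format. SH-SY5Y cells seeded at 2,000 per well settle overnight at 37 C. Compound pretreatment runs 30 min (37 C, 5% CO2); substrate/probe mix then reacts 40 min at RT before reading 490/520 nm.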

For experiment [3] the target is unchanged. Kind of experiment: Acetylcholinesterase (AChE) small molecule antagonists: enzyme-based qHTS assay with human liver microsomes (AID 1347399). Also: nearly all actives have a fitted effect of over 60% in size. As to conditions: Potency: qHTS inhibition; outcome: qHTS inhibition. In short, it runs like this: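 Recombinant human AChE (50 mU/mL in the enzyme mix) and human liver microsomes (0.25 mg/mL final) were preincubated with compound and NADPH (0.25 mg/mL final) for 30 min at 37 C. Acetylthiocholine/DTNB was then added; thiocholine was read colorimetrically after 10 min at room temperature.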

Experiment [4] shares this target. As to the kind of experiment: Acetylcholinesterase (AChE) small molecule antagonists: enzyme-based qHTS assay (AID 1347397). Also: nearly all actives have a fitted effect of over 55% in size. Particulars: Potency: AChE enzyme activity inhibition; outcome: AChE enzyme activity inhibition. A digest of the protocol:
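First, recombinant human AChE (50 mU/mL as dispensed) received test compound or DMSO. Second, plates stood 30 min at room temperature. Third, DTNB and acetylthiocholine were added, followed by 10 min at room temperature and colorimetric detection.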
% is scaled to controls: 0 for no effect and ±100 for the full control effect.

Sequence of Acetylcholinesterase (Homo sapiens) (P22303 whole entry, looked up): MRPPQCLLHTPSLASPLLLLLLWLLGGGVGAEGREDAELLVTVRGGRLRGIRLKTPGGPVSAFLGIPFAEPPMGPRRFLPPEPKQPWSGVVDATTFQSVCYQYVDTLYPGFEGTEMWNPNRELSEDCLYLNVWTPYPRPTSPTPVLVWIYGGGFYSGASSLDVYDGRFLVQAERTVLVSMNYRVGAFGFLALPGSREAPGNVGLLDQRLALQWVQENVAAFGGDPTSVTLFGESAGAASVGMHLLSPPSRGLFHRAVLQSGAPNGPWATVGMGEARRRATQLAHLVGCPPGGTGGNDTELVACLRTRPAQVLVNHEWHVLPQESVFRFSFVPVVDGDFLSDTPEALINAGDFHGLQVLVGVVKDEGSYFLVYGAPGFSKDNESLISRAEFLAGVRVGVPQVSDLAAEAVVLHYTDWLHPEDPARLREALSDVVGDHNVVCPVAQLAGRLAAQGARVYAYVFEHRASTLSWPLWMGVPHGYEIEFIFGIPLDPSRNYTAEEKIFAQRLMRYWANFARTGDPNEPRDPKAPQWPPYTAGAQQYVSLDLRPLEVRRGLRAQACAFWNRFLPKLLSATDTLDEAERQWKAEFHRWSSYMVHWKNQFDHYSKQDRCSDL

On to `c1ccc(-c2ccc(C(c3ccccc3)n3ccnc3)cc2)cc1` (stereo unspecified), for which the Potency result in experiment [1], in experiment [2] and in experiment [3] was “inactive” each time.
In the case of `CCCCCCCCCCCCCCOS(=O)(=O)O`, the Potency result in experiment [1], in experiment [2] and in experiment [3] was “inactive” throughout.
Regarding `COc1cc2nc(N3CCN(C(=O)C4CCCO4)CC3)nc(N)c2cc1OC` (stereo unspecified), the Potency in experiment [1] is 27.5 µM (active); in experiment [2], 12.3 µM (active). Moreover, the Potency result in experiment [3] is “inactive”.
For `Nc1c(N=Nc2ccc(-c3ccc(N=Nc4cc(S(=O)(=O)O)c5ccccc5c4N)cc3)cc2)cc(S(=O)(=O)O)c2ccccc12`, the Potency in experiment [1] was 79.6 µM (active); in experiment [2] it was 71 µM (active). For the same molecule, in experiment [3], the Potency result is “inactive”.
On the same counts, the results for `CCC(CO)(CO)[N+](=O)[O-]` are “inactive”, “inactive” and “inactive”.
As for `Nc1c(NC/C=C\COc2cc(CN3CCCCC3)ccn2)c(=O)c1=O`, in experiment [1], the Potency was 13.5 µM (active). Besides, the activity change, negative = inhibition in experiment [2] is -23% [at 23.8 µM]; in experiment [3], 0.669% [at 23.6 µM].
With `CSC(=O)c1cccc2nnsc12`, the results for the Potency in experiment [1] and in experiment [2] were 35.6 µM (active) and 39.9 µM (active), respectively. Also, in experiment [3], the Potency entry was “inactive”.
The matching figures for `C=C(C)C(=O)OCCOCCOC(=O)C(=C)C`: “inactive”, “inactive” and “inactive”.
Turning to `CCCCCCOc1ccccc1C(N)=O`, the Potency entry in experiment [1], in experiment [2] and in experiment [3] was “inactive” each time.
On to `CCN1/C(=C/C=C/c2sc3ccccc3[n+]2CC)Sc2ccccc21`, for which the Potency in experiment [1] is 10.7 µM (active); in experiment [2], 6.74 µM (active). Besides, the activity change, negative = inhibition in experiment [3] is 4.36% [at 23.6 µM].
On to `CCCCCCCCOCCCN`, for which the Potency entry in experiment [1], in experiment [2] and in experiment [3] was “inactive” each time.
Turning to `CCOc1nc2cccc(C(=O)OC(C)OC(=O)OC3CCCCC3)c2n1Cc1ccc(-c2ccccc2-c2nn[nH]n2)cc1` (stereo unspecified), the Potency entry in experiment [1], in experiment [2] and in experiment [3] was “inactive” each time.
As for `O=C(OC[C@H]1O[C@@H](OC(=O)c2cc(O)c(O)c(OC(=O)c3cc(O)c(O)c(O)c3)c2)[C@H](OC(=O)c2cc(O)c(O)c(OC(=O)c3cc(O)c(O)c(O)c3)c2)[C@@H](OC(=O)c2cc(O)c(O)c(OC(=O)c3cc(O)c(O)c(O)c3)c2)[C@@H]1OC(=O)c1cc(O)c(O)c(OC(=O)c2cc(O)c(O)c(O)c2)c1)c1cc(O)c(O)c(OC(=O)c2cc(O)c(O)c(O)c2)c1`, the activity, negative = inhibition in experiment [1] was 1.72% [at 23.6 µM]. In addition, the activity change, negative = inhibition in experiment [2] is -11.1% [at 23.8 µM]; in experiment [3] it was -0.451% [at 23.6 µM].
For `CCOC(=O)c1ccccc1C(=C1C=C(Br)C(=O)C(Br)=C1)c1cc(Br)c(O)c(Br)c1`, the Potency entry in experiment [1], in experiment [2] and in experiment [3] was “inactive” each time.
On to `O=[N+]([O-])c1cccc(S(=O)(=O)NCCNS(=O)(=O)c2cccc([N+](=O)[O-])c2)c1`, for which the Potency result in experiment [4] was “inactive”.
`CCOC(=O)c1ccc(NC(=O)CN2CCCCC2)cc1`: the Potency in experiment [1] is 30.9 µM (active). Moreover, in experiment [3], the Potency result was “inactive”.
For the molecule `Clc1ccc(C(Cn2ccnc2)OCc2c(Cl)cccc2Cl)c(Cl)c1` (stereo unspecified), the Potency entry in experiment [1] and in experiment [3] was “inactive” in each case.
As for `CCCCCC/C=C\CCCCCCCC(=O)O`, the Potency result in experiment [1], in experiment [2] and in experiment [3] was “inactive” each time.
`CC(C)=CCOc1ccc(/C=C/C(=O)c2ccc(OCC=C(C)C)cc2OCC(=O)O)cc1`: the Potency result in experiment [1], in experiment [2] and in experiment [3] was “inactive” in each case.
As to `CCCCCCCCCCCCCCCCC(C(=O)O)C(O)(CC(=O)O)C(=O)O` (stereo unspecified), the Potency entry in experiment [1], in experiment [2] and in experiment [3] was “inactive” each time.
On to `CCOC(=O)C(Br)c1ccccc1` (stereo unspecified), for which the Potency in experiment [1] is 71 µM (active). In addition, in experiment [3], the Potency result is “inactive”.
On the same counts, the results for `C=CCc1cc(S(=O)(=O)c2ccc(O)c(CC=C)c2)ccc1O` are “inactive” and “inactive”.
Turning to `N=C1C=CC(=C(c2ccc(N)cc2)c2ccc(N)cc2)C=C1`, the Potency result in experiment [1] and in experiment [3] was “inactive” throughout. The Potency in experiment [2] is 39.9 µM (active).
With `Cc1ccc2c(c1)OCC(=O)CO2`, in experiment [1], the Potency is 35.6 µM (active). Besides, the Potency entry in experiment [3] was “inactive”.
On the same counts, the results for `CCN(CC)c1ccc2c(c1)Oc1cc(N(CC)CC)ccc1C21OC(=O)c2ccccc21` are “inactive” and “inactive”.
On to `COC(=O)CC(C)=O`, for which the Potency result in experiment [1], in experiment [2] and in experiment [3] was “inactive” throughout.
Regarding `O=C(Nc1ccc(Cl)c(Cl)c1)c1cc(Cl)cc(Cl)c1O`, the Potency entry in experiment [1], in experiment [2] and in experiment [3] was “inactive” each time.
With `CC(=O)S[C@H](C(=O)N[C@H]1Cc2ccccc2[C@H]2CCC[C@@H](C(=O)O)N2C1=O)C(C)C`, the Potency entry in experiment [1], in experiment [2] and in experiment [3] was “inactive” throughout.
Consider `CCOC(=O)Nc1ccc(NCc2ccc(F)cc2)nc1N`, for which the Potency result in experiment [1] and in experiment [3] was “inactive” in each case.
Turning to `CCCOc1sc(C(=O)N2CCC(c3cc(CN)ccc3F)CC2)c(C)c1Br`, the Potency result in experiment [1] and in experiment [3] was “inactive” throughout.
Turning to `CN1CCCN=C1/C=C/c1cccs1`, the Potency in experiment [1] was 15.5 µM (active). Further, the Potency entry in experiment [3] is “inactive”.
Regarding `CC(Cc1ccc(O)c(O)c1)C(C)Cc1ccc(O)c(O)c1` (stereo unspecified), the Potency result in experiment [1] and in experiment [3] was “inactive” each time.
As to `N#CCCOCCC#N`, the Potency entry in experiment [1], in experiment [2] and in experiment [3] was “inactive” in each case.
For the molecule `CC(=O)/C=C/C=C1/C2CCC(C2)C1(C)C` (stereo unspecified), in experiment [1], the Potency is 27.5 µM (active). Moreover, the Potency result in experiment [3] is “inactive”.
For `CCOCCOC(=O)/C=C/c1ccc(OC)cc1`, the Potency result in experiment [1], in experiment [2] and in experiment [3] was “inactive” each time.
As for `CCc1cccc(C)c1`, the Potency result in experiment [1] and in experiment [3] was “inactive” each time.
With `CCN(Cc1cccc(S(=O)(=O)O)c1)c1ccc(C(=C2C=CC(=[N+](CC)Cc3cccc(S(=O)(=O)[O-])c3)C=C2)c2ccccc2)cc1`, the Potency entry in experiment [1] and in experiment [3] was “inactive” each time.
With `CCCN1C[C@H](CSC)C[C@@H]2c3cccc4[nH]cc(c34)C[C@H]21`, the Potency in experiment [1] was 5.5 µM (active). For the same molecule, the call in experiment [3] was inactive.
Consider `CN1CC(=O)N2[C@H](c3ccc4c(c3)OCO4)c3[nH]c4ccccc4c3C[C@@H]2C1=O`, for which the Potency in experiment [1] is 27.5 µM (active). Further, the Potency entry in experiment [3] was “inactive”.
On the same counts, the results for `O=C(Nc1cccc2c(=O)cc(-c3nn[nH]n3)oc12)c1ccc(OCCCCc2ccccc2)cc1` are “inactive” and “inactive”.
The matching figures for `COc1c(C)c2c(c(O)c1C/C=C(\C)CCC(=O)O)C(=O)OC2`: “inactive” and “inactive”.
Take `Clc1ccc(C(Cn2ccnc2)OCc2ccsc2Cl)c(Cl)c1` (stereo unspecified): the Potency entry in experiment [1] and in experiment [3] was “inactive” throughout.
